From paper PMC5540273 (PLoS ONE, 2017)

Columns and labels:
Settings in all cases: concentration: 1 μM,replicates: in singlicate; n = 1
ERK1 = test system: T1, ERK1
T1 construct: gene MAPK3

ERK2 = test system: T2, ERK2
T2 construct: gene MAPK1

ERK3 = test system: T3, ERK3
T3 construct: gene MAPK6

ERK4 = test system: T4, ERK4
T4 construct: gene MAPK4

ERK5 = test system: T5, ERK5
T5 construct: gene MAPK7

ERK8 = test system: T6, ERK8
T6 construct: gene MAPK15

ERN1 = test system: ERN1
FAK = test system: T7, FAK
T7 construct: gene PTK2

FER = test system: FER
FES = test system: FES
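Note: KINOMEscan kinase panel screen.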

SMILES	%Inh (ERK1) [%]	%Inh (ERK2) [%]	%Inh (ERK3) [%]	%Inh (ERK4) [%]	%Inh (ERK5) [%]	%Inh (ERK8) [%]	%Inh (ERN1) [%]	%Inh (FAK) [%]	%Inh (FER) [%]	%Inh (FES) [%]
CNC(=O)c1ccccc1Nc1nc(Nc2cccc(CS(C)(=O)=O)c2)ncc1C.O=CO [GSK1520489]	46	60	35	35	0	80	58	99.9	96	38
CC(C)S(=O)(=O)N1CCN(Cc2ccc3c(c2)nc(NC(=O)c2ccsc2)n3C[C@H](O)c2ccccc2)CC1 [GW635815]	0	0	1	0	0	0	4	29	39	15
CCn1c(-c2nonc2N)nc2cncc(CNC3CCNCC3)c21.Cl [SB-747651]	0	0	6	0	0	16	2	0	2	0
O=C1NCCc2[nH]c(-c3ccncc3)cc21	13	28	0	0	0	93.1	8	0	4	30
O=c1[nH]cc(-c2ccc(O)cc2)c2sc(-c3ccncc3)cc12 [GSK1033723]	0	0	11	1	0	0	0	0	1	13
CN(c1ccc2c(c1)nc(NCc1ccc(F)cc1)n2C)c1ccnc(Nc2ccc(CS(C)(=O)=O)cc2)n1.Cl [GW813244]	3	0	0	0	0	29	28	22	20	0
N#Cc1cccc(C(=O)NC2CCN(c3ccnc(Nc4ccc(F)cc4)n3)C2)c1 (stereo not drawn) [GSK1379708]	0	10	9	0	0	0	0	0	30	2
COc1cc2ncn(-c3cc(OCC4CCCCC4)c(C(N)=O)s3)c2cc1OC [GSK204559]	6	2	18	4	0	2	8	0	23	8
O=C(Nc1ccccc1)c1cccc(Oc2ccc3nccn3n2)c1	0	0	0	77	0	0	22	0	2	6
C[C@@H]1CNc2c(sc3ccc4nc(-c5ccncc5)ccc4c23)C(=O)N1	0	6	0	16	15	24	0	0	20	9
FC(F)(F)c1cc(Br)cc(Nc2nccc(-c3cnn4ncccc34)n2)c1 [GW810578]	0	25	16	0	0	99.5	59	18	0	0
COc1cc2nccc(Nc3ccc(Oc4ccccc4)cc3)c2cc1OC.Cl [GI261656]	0	0	17	0	0	0	29	0	33	0
Cn1ccc2ncnc(Oc3ccc(NC(=O)Nc4cnn(C(C)(C)C)c4)c(Cl)c3)c21	19	4	0	1	7	25	26	0	0	13
COc1cc2c(Nc3ccc(NC(=O)c4ccccc4)cc3)ncnc2cc1OCCCN1CCOCC1 [GSK301329]	4	3	0	0	0	0	46	0	4	0
OCCn1cc(-c2cnc3nnn(Cc4ccc5ncccc5c4)c3n2)cn1	0	0	0	18	3	9	0	0	0	0
COc1cccc(CNC(=O)NC2CCN(c3ccnc(Nc4cc(OC)c(OC)c(OC)c4)n3)C2)c1 (stereo not drawn) [GSK1379765]	0	0	33	0	0	0	3	0	26	0
COC(=O)c1cccc(NC(=O)NC2CCN(c3ccnc(Nc4cc(OC)c(OC)c(OC)c4)n3)C2)c1 (stereo not drawn) [GSK1379767]	0	0	19	0	0	0	4	0	17	15

SMILES	%Inh (ERK1) [%]	%Inh (ERK2) [%]	%Inh (ERK3) [%]	%Inh (ERK4) [%]	%Inh (ERK5) [%]	%Inh (ERK8) [%]	%Inh (ERN1) [%]	%Inh (FAK) [%]	%Inh (FER) [%]	%Inh (FES) [%]
CCNCC(Cc1ccccc1)NC(=O)c1cc(Br)c(-c2ccnc3[nH]ccc23)s1.Cl.Cl (stereo not drawn) [GSK1383280]	19	0	4	32	0	3	12	2	0	0
COc1cc(Nc2nccc(N3CCC(NC(=O)c4cccc(C#N)c4)C3)n2)cc(OC)c1OC (stereo not drawn) [GSK1379751]	0	0	3	0	0	0	0	0	0	0
CC(C(=O)NC1CCN(c2ccnc(Nc3ccc(F)cc3)n2)C1)c1ccc(Cl)cc1 (stereo not drawn) [GSK1379713]	0	0	0	0	0	0	0	0	46	1
O=C(Nc1cccc(C(F)(F)F)c1)c1cccc(Oc2ccc3nccn3n2)c1	7	7	0	2	22	4	29	38	5	0
Cn1ccc2ncnc(Oc3ccc(NC(=O)Nc4cccc(C(F)(F)F)c4)c(Cl)c3)c21	0	18	0	10	12	11	15	41	0	9
CC(=O)Nc1ccc(-c2cc3ncnc(SCC(=O)O)c3s2)cc1	0	9	0	0	0	27	10	1	0	14
Cn1ccc2ncnc(Oc3ccc(NC(=O)Nc4cncc(C(F)(F)F)c4)c(Cl)c3)c21	0	0	0	0	0	0	0	0	0	0
Cn1cc(-c2cccc3c(N)c(C(N)=O)nnc23)cn1	5	27	0	0	0	0	33	21	8	8
Cn1ccc2ncnc(Oc3ccc(NC(=O)Nc4ccnc(C(F)(F)F)c4)c(Cl)c3)c21	0	0	0	0	0	0	11	0	0	10
CS(=O)c1ccc(-c2coc3ccc(-c4n[nH]c(=O)o4)cc23)cc1 (stereo not drawn)	7	1	0	0	0	44	0	0	0	0
CC(C)c1nc(-c2cccc(NS(=O)(=O)c3ccccc3)c2)c(-c2ccnc(Nc3ccc4c(c3)CN(C)CC4)n2)s1 [GSK1649598]	0	0	0	43	11	0	63	0	23	0
CCn1c(-c2nonc2N)nc2cncc(Br)c21 [SB-738004]	0	6	0	19	6	0	19	9	10	8
CS(=O)(=O)c1cccc(CNc2nc(Nc3ccc4c(c3)[C@@H]3C[C@@H]4CNC3=O)ncc2C(F)(F)F)c1	24	44	0	0	7	99.6	17	100	93.4	85
COc1cccc(C2=C(Nc3cccc(Cl)c3)C(=O)NC2=O)c1 [SB-341556]	3	0	0	17	0	71	10	0	0	0
Cc1ccc(Nc2ccnc(Nc3ccc4c(c3)CS(=O)(=O)C4)n2)cc1O.Cl [GW579362]	0	0	51	48	0	18	42	65	52	2
Cl.Nc1n[nH]c2cc(-c3ccccn3)ccc12 [GSK2189892]	0	0	0	31	0	0	0	0	13	0
